The list is not random: actives were taken first. Their share in the collection is about 10%.
Mm-Cpn inhibitor: blocks the Methanococcus maripaludis chaperonin Mm-Cpn; purified Mm-Cpn ATPase, ADP Transcreener TR-FRET; Potency, µM (highest dose often 76.9 µM), for inactives: at the top dose activity, negative = inhibition, most hits filed as inhibitors; hit rate 0.031% among 330,000; further: potency means the concentration at half of the fitted maximal effect; nearly all actives have a fitted effect of over 80% in size
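Purified archaeal Mm-CPN (25nM final) preincubated 10 min at 37degC with compound, then 10uM ATP for 30 min at 37degC; ADP measured by HTRF Transcreener TR-FRET; buffer 30 mM TRIS pH 7.4, 100mM KCl, 5mM MgCl2, 1mM DTT.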
G9a inh: G9a (human) methyltransferase inhibition | hit rate 8.8% among 350,000 | AID 504332 | G9a H3K9 monomethylation, AlphaScreen, 2 h | Q96KQ7 | Potency, µM (doses to about 102 µM), for inactives: top-dose activity, negative = inhibition, usual class: inhibitors; further: potency means the concentration at half of the fitted maximal effect; nearly all actives have a fitted effect of over 75% in size
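Chemiluminescent proximity detection of H3K9 monomethylation, read after 10 min bead incubation in the dark. Reaction: 20 nM G9a, 500 nM biotin-H3K9 peptide, 20 uM SAM cofactor, 2 h, room temperature, following 15 min enzyme-compound preincubation.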
VDR inhibitor: blocks the human vitamin D receptor; VDR-SRC2-3 peptide fluorescence polarization, 2 h; Potency, µM, for inactives: max response, negative = inhibition, hits mostly inhibitors; hit rate 0.93% among 400,000; further: potency means the concentration at half of the fitted maximal effect
Target sequence (P11473 whole entry, looked up): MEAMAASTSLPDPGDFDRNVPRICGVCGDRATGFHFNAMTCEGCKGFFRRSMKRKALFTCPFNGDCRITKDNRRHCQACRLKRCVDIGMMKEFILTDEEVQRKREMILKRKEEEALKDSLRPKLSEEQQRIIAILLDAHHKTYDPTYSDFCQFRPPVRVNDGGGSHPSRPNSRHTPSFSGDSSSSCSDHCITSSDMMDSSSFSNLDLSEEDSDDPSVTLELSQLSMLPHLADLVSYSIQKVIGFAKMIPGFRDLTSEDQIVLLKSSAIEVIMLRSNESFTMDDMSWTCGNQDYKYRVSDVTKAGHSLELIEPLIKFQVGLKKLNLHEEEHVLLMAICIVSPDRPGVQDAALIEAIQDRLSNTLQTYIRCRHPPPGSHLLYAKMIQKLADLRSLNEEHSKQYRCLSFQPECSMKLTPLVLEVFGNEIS
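Two reagent solutions held at 4 deg C in the dark were dispensed, compounds pinned at 23 nl, and the mixture incubated 2 h at room temperature. Read-out: fluorescence polarization of VDR–SRC2-3 peptide binding.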
CCT chaperon mod: changes cytosolic chaperonin activity | activity change, % (test concentration not listed), hits read low | purified chaperonin ATPase assay, HTRF ADP detection, 30 min | AID 651819 | hit rate 0.3% among 360,000; in the data active means activity change below about -30%
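ATPase activity: ADP formed was measured by HTRF Transcreener (665/615 nm ratio) after 30 min at 37 deg C with 10 uM ATP. Compounds screened at one 76 uM concentration against 40 or 20 nM TRiC in Tris pH 7.4/KCl/MgCl2/DTT buffer.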
Sfp PPTase inh: inhibitors of Bacillus subtilis Sfp phosphopantetheinyl transferase. Biochemical Sfp PPTase activity, qHTS. AID 1490. Potency, µM, inactives show largest response in the series, negative = inhibition, usual class: inhibitors. Q9F4F7. hit rate 3.5% among 310,000;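 further: the enzyme is Sfp with the accession as filed and its product quenches rhodamine fluorescence; potency means the concentration at half of the fitted maximal effect; 0% = enzyme reaction without inhibitor and -100% = no enzyme wells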
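After 15 min at room temperature with compound, 15 nM Sfp received 5 uM rhodamine-CoA plus 12.5 uM BHQ-2-ybbR (50 mM Hepes pH 7.6, 10 mM MgCl2). Rate came from the fluorescence difference over 30 min, ex 525/em 598 nm.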
PLK1 PBD block: inhibitors of human PLK1 polo-box domain binding | Potency, µM, for the others: max response, negative = inhibition, usual class: inhibitors | hit rate 2.8% among 360,000 | AID 720504 | Plk1 PBD binding of FITC phosphopeptide, fluorescence polarization | P53350; further: potency means the concentration at half of the fitted maximal effect; series mostly up to about 57 µM; nearly all actives have a fitted effect of over 65% in size
Sfp inh conf: confirmation of Bacillus subtilis Sfp PPTase inhibitors; Potency, µM (doses to about 114 µM), without a hit: at the highest dose activity change, negative = inhibition, actives largely listed as inhibitors; hit rate 79% among 380; shares compounds with Sfp PPTase inh; Sfp PPTase enzymatic assay, qHTS titration;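 further: potency means the concentration at half of the fitted maximal effect; plate controls were uninhibited Sfp reaction for no effect and no enzyme control for full effect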
Target sequence (Q9F4F7 whole entry, looked up): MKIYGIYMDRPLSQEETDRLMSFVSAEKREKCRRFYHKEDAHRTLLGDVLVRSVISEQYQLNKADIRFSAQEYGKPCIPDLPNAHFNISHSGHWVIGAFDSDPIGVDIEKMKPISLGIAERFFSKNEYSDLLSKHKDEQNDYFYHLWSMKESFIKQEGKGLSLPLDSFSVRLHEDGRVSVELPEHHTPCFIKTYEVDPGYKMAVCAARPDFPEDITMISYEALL
Sfp PPTase gel: Inhibits B. subtilis Sfp phosphopantetheinylation. purified Sfp, gel-based phosphopantetheinylation read-out. hit rate 20% among 210. Potency, µM, most hits filed as inhibitors. shares compounds with Sfp PPTase inh;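 active means potency below 100 µM; inconclusive means dose-dependent response but potency above 100 µM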;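 further: band intensities scaled against SCH202676 control wells before curve fitting; potency is an IC50 for inhibitors of Sfp transfer activity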
An asterisk follows results filed as active; i = inactive; u = inconclusive; x = no result shown; [ ] = remark or other dose. Unless noted, the call rests on the fitted dose curve; in most records, active means well fitted curve in the direction sought with a large enough effect; inconclusive means small, poorly fitted or top-dose-only effect, or another doubt; inactive means no such curve, though single readings can be large; an effect the other way counts as inactive or inconclusive. Unless noted, on the % scale 0 is the no-effect control and ±100 the full control effect.

SMILES | Mm-Cpn inhibitor | G9a inh | VDR inhibitor | CCT chaperon mod | Sfp PPTase inh | PLK1 PBD block | Sfp inh conf | others
CCOC(=O)C1=C(C)N=c2s/c(=C/c3ccc(OCC(=O)O)cc3)c(=O)n2C1c1ccc(SC)cc1 (stereo not given) | -3% | x | x | x | -10% | x | x
Cn1ccnc1C(O)c1cc(C(C)(C)C)c(O)c(C(C)(C)C)c1 (stereo not given) | 3% | 50µM* | -6% | 1 | 45µM* | -27% | 47µM*
N[C@@H](Cc1ccc(O)c(O)c1)C(=O)O | x | 20µM* | -4% | 2 | 40µM* | -8% | -6%[53.7 µM] | Sfp PPTase gel=u
COc1ccccc1NC(=O)CSc1nnc(-c2ccccn2)n1Cc1ccco1 | -1% | u | -21% | -2 | 4.5µM* | -9% | 59µM* | Sfp PPTase gel=i
N[C@@H](CO)C(=O)NNCc1ccc(O)c(O)c1O | x | u | 32µM* | x | 28µM* | x | u | Sfp PPTase gel=19µM*
C=CCN(C(C(=O)OC)C(C)C)S(=O)(=O)CCl (stereo not given) | x | x | -9% | x | 15% | x | x
Cc1nnc(NC(=O)CS(=O)(=O)Cc2ccccc2)s1 | 0% | u | 4% | -1 | 6% | -6% | x
CCCSc1nc2sc3c(c2c(=O)n1-c1ccc(C)cc1)CCCC3 | x | -3%[59 µM] | 11% | x | x | x | x
O=C(Nc1cccc(F)c1)c1ccc(-c2ccccc2)s1 | x | 1%[59 µM] | -3% | x | x | x | x
Cc1nn(-c2ccccc2)c2nc(-c3ccco3)cc(C(=O)O)c12 | -9% | 20µM* | 1% | 1 | 13µM* | u | 21µM* | Sfp PPTase gel=u
O=C(Nc1ccc2oc(-c3cccc4c(Br)cccc34)nc2c1)c1ccc(F)cc1 | x | -33%[59 µM] | -18% | x | x | x | x
Cc1cccc(C(=O)Nc2cccc(C(=O)N/N=C/c3ccccn3)c2)c1 | 1% | u | -6% | -3 | -15% | -20% | x
O=C1NC(c2ccccc2)(C(F)(F)F)SC2=CCCCCN12 (stereo not given) | -1% | u | -2% | 1 | 20µM* | -5% | 47µM* | Sfp PPTase gel=i
Cc1c2oc3c(C)ccc(C(=O)NC4C(=O)NC(C(C)C)C(=O)N5CCCC5C(=O)N(C)CC(=O)N(C)C(C(C)C)C(=O)OC4C)c3nc-2c(C(=O)NC2C(=O)NC(C(C)C)C(=O)N3CCCC3C(=O)N(C)CC(=O)N(C)C(C(C)C)C(=O)OC2C)c(N)c1=O (stereo not given) | x | u | -16% | x | 0% | x | x
O=C(CSc1nc2scc(-c3ccco3)c2c(=O)n1-c1ccccc1)NCC1CCCO1 (stereo not given) | -7% | 8.9µM* | -5% | -5 | 1.3µM* | -4% | 42µM*
O=[N+]([O-])c1cccc(C=Nc2cccc3ccccc23)c1O | 1% | x | -4% | -3 | 3% | -9% | x
ONc1cccnc1-n1nc(C(F)(F)F)cc1C(F)(F)F | 1% | 4µM* | x | x | 8.9µM* | x | 15µM*
Cc1cccc(Nc2nc(NCc3ccco3)c3ccccc3n2)c1 | 2% | 18µM* | -4% | -2 | 2.5µM* | 10% | 37µM* | Sfp PPTase gel=i
O=C(O)c1ccc(-n2c(=O)c3ccccc3c3ccccc3c2=O)cc1 | -1% | 12%[0.501 µM] | u | 1 | 7.9µM* | u | 74µM* | Sfp PPTase gel=u
C1=C(c2ccccc2)CCN(c2nc3ccccc3n3cnnc23)C1 | -2% | 22µM* | -30% | -3 | 28µM* | -24% | 37µM*
C=CCN1C=CC=C/C1=C1\SC(=S)N(C)C1=O | u | u | -26% | -3 | u | -16% | x
CCOC(=O)COc1ccc2nsnc2c1 | -26% | 0%[59 µM] | -5% | -2 | 13% | -4% | x
Cc1ccc(-n2c(Cc3cccn3C)nnc2SCC(=O)NCc2ccco2)cc1 | -4% | 50µM* | 9% | 0 | 6.3µM* | -13% | u | Sfp PPTase gel=i
COc1cccc(-c2nn(C)c3sc(C(=O)NCc4ccc(C)o4)cc23)c1 | -26% | u | u | 0 | 3.5µM* | u | 24µM*
CC1CCC/C(=C\c2ccc(O)cc2)C1=O (stereo not given) | x | x | -8% | 0 | x | 0% | x
SMILES | Mm-Cpn inhibitor | G9a inh | VDR inhibitor | CCT chaperon mod | Sfp PPTase inh | PLK1 PBD block | Sfp inh conf | others
COc1ccc2c(c1)C(c1ccc(C)cc1)CC(=O)O2 (stereo not given) | x | 21% | -4% | x | 12% | x | x
COc1ccc(N2CC(NC(=O)c3ccc(S(=O)(=O)N4CCOCC4)cc3)CC2=O)cc1OC (stereo not given) | x | -4%[59 µM] | -2% | x | x | x | x
Cc1noc(C)c1C(=O)N1CCC2(CCCN(C(c3ccccc3)c3ccccc3)C2)CC1 | x | 12%[12.7 µM] | u | x | -9% | x | x
CCOC(=O)Cc1nnc(NC(=O)c2ncn[nH]2)s1 | -1% | u | 6% | -1 | 14µM* | -6% | -4% | Sfp PPTase gel=i
Cc1ccc(C(=O)c2cn(CC(=O)Nc3ccc4c(c3)OCCO4)c3nc(C)ccc3c2=O)cc1 | x | -34%[59 µM] | 22% | x | x | x | x
O=C(CCCn1c(=S)[nH]c2ccsc2c1=O)NCc1ccco1 | 1% | u | -1% | -1 | u | -15% | x

Screens: PubChem BioAssay, National Center for Advancing Translational Sciences (NCATS)
